Polio RdRp inh – poliovirus RdRp elongation inhibitors, primary screen, biochemical, fluorescence polarization, total intensity | poliovirus polymerase elongation; active compounds read low | Genome polyprotein (Poliovirus type 1 (strain Mahoney)), P03300 | % elongation, % (compound at 16.7 µg/mL) | AID 588519, 2011 | hit rate 0.66% among 150,000; in the data active = % elongation below about 90%
AID504770 – growth inhibition of E. coli YBA685, primary screen, V. cholerae RctB inhibitors | z-score (test concentration not listed) | hit rate 0.27% among 130,000 | E. coli YBA685 rctB-dependent plasmid, OD600 growth, 3 h; active compounds read low; in the data active = z-score below about -2, passing the limit was not always enough
MbtI inh – MbtI salicylate synthase inhibitors, primary screen, biochemical, fluorescence intensity | purified MbtI enzyme, fluorescence intensity read-out | inhibition, % (concentration not given with the values) | hit rate 0.89% among 100,000 | AID 493033, 2011; in the data active = inhibition mostly above about 56%, no sharp cut-off; inactive = mostly below about 77%
Mtb MenB inh – M. tuberculosis MenB inhibitors, primary screen, biochemical, absorbance | hit rate 0.43% among 100,000 | MenB enzyme assay, absorbance read-out | AID 540299, 2011 | inhibition, % (concentration not given with the values); in the data active = inhibition above about 21%, passing the limit was not always enough
Target sequence (P9WNP5 whole entry, looked up): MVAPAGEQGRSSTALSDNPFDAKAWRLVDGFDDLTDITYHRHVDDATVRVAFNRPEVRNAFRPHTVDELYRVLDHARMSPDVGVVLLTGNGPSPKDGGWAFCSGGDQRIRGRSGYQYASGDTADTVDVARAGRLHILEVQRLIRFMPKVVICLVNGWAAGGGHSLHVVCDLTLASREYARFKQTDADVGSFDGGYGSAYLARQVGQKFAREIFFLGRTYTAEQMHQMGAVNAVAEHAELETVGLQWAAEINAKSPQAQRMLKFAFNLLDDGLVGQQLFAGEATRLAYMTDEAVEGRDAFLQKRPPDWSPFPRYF
The depositor's hits bear a star; . = no result shown. Sampled rows, rich in hits. Any-hit rate of the full collection: about 1.5%.

SMILES | Polio RdRp inh | AID504770 | MbtI inh | Mtb MenB inh
CC1=NN(c2ccccc2)C(=O)C1C(=O)O (configuration not stated) | 102 | 1.3 | -3 | -23
Cc1cc(C(=O)NN2C3CSC2CS3)no1 | 99 | -0.25 | -4 | 75*
Cc1ccc(/C=C2\CC/C(=C\c3ccc(C)o3)C2=O)o1 | 84 | -0.7 | 99* | -74
Cc1ccc(/C=C2\CCCC3=C2Nc2nnnn2C3c2ccc(C)cc2)cc1 (configuration not stated) | 99 | -0.05 | 7 | -6
Cn1nc(Nc2ccccc2N)cc1-c1ccccc1 | 114 | -0.8 | 10 | -22
Cc1cccc(OCCCC(=O)O)c1 | 101 | 1.1 | -1 | .
COc1cc(N)c(Cl)cc1C(=O)OCC(=O)NC1(C#N)CCCCC1 | 104 | 1.3 | -5 | -42
CCNC(=O)c1ccc2c(c1)N(C)CCS2 | 103 | -0.2 | -64 | 4
CC(Sc1nncn1-c1ccccc1)C(N)=O (configuration not stated) | 105 | 0.05 | -9 | -7
CC1=NN(c2ccccc2)C(=O)C1=C1SCCS1 | 102 | -0.1 | 11 | 9
CCc1nnc(SCC(=O)N(CC)c2ccccc2)c2cc3oc(C)cc3n12 | 111 | . | . | .
O=C(CSc1nc2ccccc2c(=O)[nH]1)c1ccc(-c2ccccc2)cc1 | 104 | 0.45 | 1 | 0
CCCOc1ccc(C(=O)O)cc1 | 103 | -0.15 | -5 | .
O=C(OCc1cc(Cl)c2c(c1)OCCO2)C12CC3CC(CC(O)(C3)C1)C2 | 102 | 0.55 | 5 | -9
COC(=O)c1cc(NC(=S)NN2CCOCC2)cc(C(=O)OC)c1 | 99 | 0.6 | 4 | 45*
O=C(C1=Cc2sc3c(c2CS1)CCCC3)N1CCC2(CC1)OCCO2 | 104 | 0.55 | 95* | -15
NC(=S)NNc1ccc(S(N)(=O)=O)cc1 | 101 | -0.5 | 51* | 3
Cc1ccc(N2CCN(C(=O)Nc3cn(CC(C)C)c(=O)c4ccccc34)CC2)c(C)c1 | 68* | . | . | .
CC1Sc2ccc(C(=O)NCc3ccccn3)cc2NC1=O (configuration not stated) | 87* | -0.6 | 87* | -42
CN1C(=O)c2ccccc2C(C(=O)O)C1c1c[nH]c2ccccc12 (configuration not stated) | . | -0.65 | . | .
CC1(C)C(C(=O)O)N2C(=O)CC2S1(=O)=O (configuration not stated) | 105 | -2.4* | -5 | -20
O=C(O)CCc1nc2ccccc2c(=O)n1C1CC1 | 97 | 0.75 | -3 | 1
CC1=CC(=N/C(C)=N/S(=O)(=O)c2ccc(C)cc2)C=C(C)C1=O | 105 | 1.4 | 86* | 3
O=C(Oc1ccc(Br)cc1F)C1CC(=O)N(c2ccc3c(c2)OCCO3)C1 (configuration not stated) | 87* | -0.9 | 2 | -33
C=CCn1c(CSc2ccc(C)cc2)n[nH]c1=S | 96 | -0.15 | 74* | -75
SMILES | Polio RdRp inh | AID504770 | MbtI inh | Mtb MenB inh
CN1C(=O)Cc2ccccc2C1=O | 38* | -1.1 | 15 | -70
CC12CN3CC(C)(CN(C1)C3(C)C)C2O (configuration not stated) | 101 | -1 | -22 | 2
Cc1cc(OC(=O)/C=C/c2ccc(F)cc2)cc(=O)o1 | 84* | -0.6 | 62 | -38
CCN(CC)P1(=S)c2c(C)nn(CCC#N)c2N=C(c2ccc(F)cc2)N1C (configuration not stated) | 102 | -0.05 | 4 | 6
O=C(O)c1ccc(C2Nc3ccccc3C3C=CCC32)cc1 (configuration not stated) | 59* | 2.5 | . | -18
C=C(C)Cn1c(CCCNC(=O)c2ccccc2OC)nc2ccccc21 | 102 | -3.5 | 4 | -22
CCOC(=O)c1ccc(NC(=O)NC(C)c2ccc3c(c2)OCO3)cc1 (configuration not stated) | 104 | -0.45 | 15 | -8
CN1CCN(S(=O)(=O)c2ccc(Br)cc2)CC1 | 101 | -1.3 | . | -1
CCN(CC)C(=O)COc1ccccc1C(=O)NCc1ccccc1 | 102 | -0.45 | -6 | 27*
Cc1cccc(N2C(=O)CC(Sc3nccc(C)n3)C2=O)c1 (configuration not stated) | 101 | -0.05 | 63* | 4
CCCN1CCCc2cc(CN)ccc21 | 26* | -0.5 | 31 | -77
C/C(C/C(C)=C1/SC(=S)NC1=O)=C1\SC(=S)NC1=O | 102 | -0.35 | 81* | -54
O=C1C=C(Nc2ccc(F)c(C(F)(F)F)c2)c2ccccc2C1=O | 62* | 2.5 | . | -4
C=CCSc1ncc2c(=S)[nH]c(=S)[nH]c2n1 | 93 | -0.2 | 56* | -102
O=C(Cn1c(=O)n(Cc2ccco2)c(=O)c2sc3ccccc3c21)Nc1ccccc1 | 101 | 0.1 | 20 | 3
CCOc1ccccc1NC(=O)CS | 98 | 1.1 | 83* | -140
O=C(Nc1nc(=S)ss1)c1ccc(Cl)cc1 | . | -0.5 | . | .
CCOc1ccc(-c2cc(NC(=O)CCSCCc3ccccn3)on2)cc1OCC | 101 | 0.15 | 1 | -38
CCOC(=O)C1CCCN(Cn2nnn(-c3ccc(OC)cc3)c2=S)C1 (configuration not stated) | 79* | 0.55 | 63* | 11
COC(=O)c1nn(-c2ccccc2)c(=O)c2c(N)sc(C)c12 | 73* | -0.7 | 76* | -13
O=C(CN1C(=O)c2ccccc2C1=O)c1ccc(Cl)cc1 | 6.0* | 0.35 | 15 | 13
Cc1ccc(CSc2nc3ccccc3c3nc(CCn4nc(C)cc4C)nn23)cc1 | 103 | 0.2 | 7 | 1
CC1(NS(C)(=O)=O)CC=CC1 | 102 | 2.2 | 1 | 29*
Nc1ccc2c(c1)ncn2C1CCCCC1 | 85* | -0.9 | 90 | -10
CC1=CC(=NC(=O)c2ccco2)C(C)=CC1=O | 102 | 0.4 | 100* | -16
CC(C)(C)Sc1ccc(C(=O)O)s1 | . | -0.3 | 57* | .
c1ccc(-c2nn3c(-c4ccccc4)nnc3s2)cc1 | 101 | 0.5 | 19 | -3

High-throughput results: PubChem, ICCB-Longwood Screening Facility, Harvard Medical School
